The list is not random: actives were taken first. Their share in the collection is about 4.4%.
PfHsp90 yeast 2: reduces growth (ATP signal) of yeast expressing P. falciparum Hsp90. S. cerevisiae expressing PfHsp90, BacTiter-Glo ATP, 48 h; yeast lacking PDR1 and PDR3 efflux regulators. inhibition, % at 9.4 µM. 0.32% of 310,000 active. AID 504621;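 active means every replicate shows inhibition above about 80%, whatever the replicate mean, limit read from the data; inconclusive means mean inhibition reaches the set limit but some replicate falls short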;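 further: 0% = DMSO neutral controls and 100% = 20 µM radicicol positive controls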
TIM10 inh: growth inhibitors of TIM10 yeast strain | 1.4% of 330,000 active | inhibition, % at 10 µM | S. cerevisiae TIM10 strain growth, BacTiter-Glo luminescence, 24 h;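 active means inhibition of 40% or more at the single tested concentration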;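 further: wild-type TIM10 isogenic control strain grown at permissive 25 °C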
tim23-1 inh: tim23-1 yeast growth inhibition; S. cerevisiae tim23-1 growth, BacTiter-Glo luminescence, 24 h; AID 463212; 1.3% of 330,000 active; inhibition, % at 20 µM;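 active means growth inhibition of the mutant yeast at or above 50%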;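 further: temperature-sensitive mutant grown at 25 °C; plate controls were DMSO-treated mutant yeast for no effect and medium wells lacking yeast for full effect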
tim10-1 inh: tim10-1 yeast growth inhibition; S. cerevisiae tim10-1 ts strain growth, BacTiter-Glo, 24 h; inhibition, % at 20 µM; 2.2% of 330,000 active;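 active means inhibition of at least 40%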;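 further: mutant grown at 25 °C; 0% = DMSO wells with yeast and 100% = wells holding no yeast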
SKKanGAS inh: SKKanGAS growth inhibition; S. pyogenes SKKanGAS, kanamycin growth, BacTiter-Glo, 6 h; inhibition, % at 7.5 µM; 1.3% of 300,000 active;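 active means mean replicate score, as percent of positive control median, at least 50; inconclusive means mean below 50 but one replicate at or above 50; inactive means mean and every replicate below 50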;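 further: strain carries kanamycin resistance gene driven by streptokinase promoter and grows in 40 µg/ml kanamycin; loss of luminescence reflects streptokinase promoter inhibition or plain growth inhibition; 0% = median of DMSO wells and 100% = positive control at its reference dose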
tim23-1 confirm: confirmation of tim23-1 mutant yeast growth inhibitors; 83% of 4,400 active; shares compounds with tim23-1 inh; inhibition, % at 20 µM; S. cerevisiae tim23-1 growth, BacTiter-Glo luminescence, 24 h;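 active means inhibition above about 39% in either of two replicate wells at 20 µM, limit read from the data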;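 further: temperature-sensitive tim23-1 mutant grown at 25 °C; 0% = DMSO wells with yeast and 100% = medium wells without yeast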
Numbers without * were called inactive.

How did COc1ccc(CCNS(=O)(=O)c2ccc(Br)cc2)cc1 do in these assays?
PfHsp90 yeast 2: 3; TIM10 inh: -2; tim23-1 inh: 52*; tim10-1 inh: 35; SKKanGAS inh: -7; tim23-1 confirm: 30

What do the screens show for `CC(Oc1ccccc1F)c1nnc(SCC(=O)Nc2ccc(N3CCOCC3)cc2)o1` (stereo unspecified)?
TIM10 inh: -3; tim23-1 inh: 5; tim10-1 inh: 0

What do the screens show for `COc1ccc(-c2csc(Nc3cc(C)ccn3)n2)cc1OC`?
PfHsp90 yeast 2: -20; TIM10 inh: 18; tim23-1 inh: 94*; tim10-1 inh: 25; SKKanGAS inh: 8; tim23-1 confirm: 31

How did COc1cccc(Nc2nc(-c3ccccc3)nc3ccccc23)c1 do in these assays?
PfHsp90 yeast 2: -80; TIM10 inh: 38; tim23-1 inh: 50*; tim10-1 inh: 27; SKKanGAS inh: 8; tim23-1 confirm: 45*

Results for COc1cc(NC(=O)c2ccc(S(=O)(=O)N(C)c3ccccc3)cc2)cc(OC)c1 ?
TIM10 inh: -3; tim23-1 inh: 18; tim10-1 inh: 8

Results for Cc1cc(C)nc(NC(=O)Nc2ccc(F)cc2F)n1 ?
PfHsp90 yeast 2: -7; TIM10 inh: 7; tim23-1 inh: 15; tim10-1 inh: 8; SKKanGAS inh: 12

What do the screens show for `OCCNC(=S)Nc1ccc(Cl)c(Cl)c1`?
PfHsp90 yeast 2: -19; TIM10 inh: -11; tim23-1 inh: 0; tim10-1 inh: 29; SKKanGAS inh: -1

How did Cc1ccc(-c2c(C#N)c(N)nc3c2CCCC3)o1 do in these assays?
PfHsp90 yeast 2: -6; TIM10 inh: 13; tim23-1 inh: 13; tim10-1 inh: 9; SKKanGAS inh: -4

What do the screens show for `Cc1cc(SCC(=O)N/N=C/c2ccc(O)cc2O)nc2ccccc12`?
PfHsp90 yeast 2: -5; TIM10 inh: 28; tim23-1 inh: 51*; tim10-1 inh: 18; SKKanGAS inh: 21; tim23-1 confirm: 52*

Results for COC(=O)Sc1nnc(-c2ccc(Br)cc2)o1 ?
TIM10 inh: 22; tim23-1 inh: 60*; tim10-1 inh: 10; SKKanGAS inh: 25; tim23-1 confirm: 52*

How did Cn1nnnc1SCC(=O)Nc1ccccn1 do in these assays?
TIM10 inh: -13; tim23-1 inh: -7; tim10-1 inh: 8; SKKanGAS inh: 3

How did C=C1CC(COc2ccc3c(C)c(Cl)c(=O)oc3c2)(c2ccccc2)OC1=O (stereo unspecified) do in these assays?
PfHsp90 yeast 2: -36

What do the screens show for `Cc1cc(C(=O)CCl)c(C)n1CCc1ccc(Cl)cc1`?
PfHsp90 yeast 2: -11; TIM10 inh: 0; tim23-1 inh: 55*; tim10-1 inh: 4; SKKanGAS inh: -21; tim23-1 confirm: 53*

Results for CC(C)(C)c1ccc(-c2cc(N)n[nH]2)cc1 ?
PfHsp90 yeast 2: -1; TIM10 inh: 13; tim23-1 inh: 1; tim10-1 inh: 12; SKKanGAS inh: 3

How did CCOc1ccccc1C(=O)N1c2ccccc2Sc2ccccc21 do in these assays?
PfHsp90 yeast 2: -3; TIM10 inh: 18; tim23-1 inh: 51*; tim10-1 inh: 29; SKKanGAS inh: -11; tim23-1 confirm: 42*

Results for CCN(C(=S)NC(=O)c1ccccc1Br)C1CCCCC1 ?
PfHsp90 yeast 2: 2; TIM10 inh: 35; tim23-1 inh: 58*; tim10-1 inh: 28; SKKanGAS inh: -3; tim23-1 confirm: 44*

How did Cc1ccc(C2(c3ccc(C)cc3)CC2C(=O)Nc2ccc([N+](=O)[O-])cc2O)cc1 (stereo unspecified) do in these assays?
PfHsp90 yeast 2: 29; TIM10 inh: 27; tim23-1 inh: 50*; tim10-1 inh: -25; SKKanGAS inh: 105*; tim23-1 confirm: 18

What do the screens show for `N#C/C(=C\c1ccc(Cl)cc1)C(=O)Nc1cccnc1`?
PfHsp90 yeast 2: 27; TIM10 inh: 9; tim23-1 inh: 65*; tim10-1 inh: 20; SKKanGAS inh: 4; tim23-1 confirm: 68*

Results for S=C(NCCSCc1c(Cl)cccc1Cl)Nc1ccccc1 ?
TIM10 inh: 40; tim23-1 inh: 50*; tim10-1 inh: 35; tim23-1 confirm: 51*

How did O=C(C#Cc1ccccc1)Nc1cccc(F)c1 do in these assays?
PfHsp90 yeast 2: -37; TIM10 inh: 39; tim23-1 inh: 54*; tim10-1 inh: 7; SKKanGAS inh: 4; tim23-1 confirm: 52*

What do the screens show for `CCc1ccc2c(Cl)c(C(=O)N/N=C/c3c[nH]c4ccccc34)sc2c1`?
PfHsp90 yeast 2: 4; TIM10 inh: 20; tim23-1 inh: 52*; tim10-1 inh: 9; SKKanGAS inh: 69*; tim23-1 confirm: 39*

What do the screens show for `CCCc1nc2sc3c(c2c(=O)n1NC(=O)c1ccco1)CC(C)(C)OC3`?
PfHsp90 yeast 2: 2; TIM10 inh: 10; tim23-1 inh: 17; tim10-1 inh: 24; SKKanGAS inh: 3

Results for O=C1C(Cl)=C(Nc2ccccc2)C(=O)c2ccccc21 ?
PfHsp90 yeast 2: 2; SKKanGAS inh: -10

How did O=C(N[C@H]1C/C=C\C[C@H](CC(=O)N(CCO)Cc2ccccc2)C(=O)N[C@@H](c2ccccc2)COC1=O)OCC1c2ccccc2-c2ccccc21 do in these assays?
PfHsp90 yeast 2: -5; TIM10 inh: 0; tim23-1 inh: 16; tim10-1 inh: 9

How did CSc1ncccc1C(=O)Nc1ccc(S(=O)(=O)N2CCCC2)cc1 do in these assays?
PfHsp90 yeast 2: 12; TIM10 inh: 10; tim23-1 inh: 19; tim10-1 inh: 18

How did O=C(NCC(=O)N(c1cnc2ccccc2c1)C(C(=O)NC1CCCC1)c1ccncc1)c1ccco1 (stereo unspecified) do in these assays?
PfHsp90 yeast 2: 4; TIM10 inh: 13; tim23-1 inh: 68*; tim10-1 inh: 2; SKKanGAS inh: 0; tim23-1 confirm: 9

What do the screens show for `C[C@@H]1C(c2ccccc2)=NN(c2ccccc2)[C@H]1C(=O)N1CCOC1=O`?
PfHsp90 yeast 2: 5; TIM10 inh: 11; tim23-1 inh: 54*; tim10-1 inh: 32; tim23-1 confirm: 33

What do the screens show for `CC1CCCC(NC(=O)c2cccc(S(=O)(=O)N3CCCCC3)c2)C1C` (stereo unspecified)?
PfHsp90 yeast 2: -16; TIM10 inh: 10; tim23-1 inh: 2; tim10-1 inh: 2; SKKanGAS inh: -2

Results for COc1ccc(CN2CC(C(=O)N3CC(C)CC(C)C3)CC2=O)cc1 (stereo unspecified) ?
PfHsp90 yeast 2: -16; TIM10 inh: 7; tim23-1 inh: 13; tim10-1 inh: -1; SKKanGAS inh: -3

How did CC(C)Cn1c(N)c(C(=O)COC(=O)C2CC(=O)N(Cc3ccccc3Cl)C2)c(=O)n(C)c1=O (stereo unspecified) do in these assays?
PfHsp90 yeast 2: -6; TIM10 inh: -15; tim23-1 inh: -6; tim10-1 inh: 10; SKKanGAS inh: 6

How did CCCC(=O)NC(c1ccc(C)cc1)c1ccc2cccnc2c1O (stereo unspecified) do in these assays?
PfHsp90 yeast 2: 113*; TIM10 inh: -24; tim23-1 inh: 61*; tim10-1 inh: -8; SKKanGAS inh: 72*; tim23-1 confirm: 58*

How did C=CCn1cccc(C(=O)Nc2ccc(OC)cc2)c1=O do in these assays?
PfHsp90 yeast 2: -2; TIM10 inh: 6; tim23-1 inh: 95*; tim10-1 inh: 5; SKKanGAS inh: 4; tim23-1 confirm: 19

Compound activity (PubChem)
